Laboratory results published in PubChem BioAssay (Tox21).
Records with an inconclusive call do not appear. Where a call stands in place of a potency, no number is given. A number with no mark means an inactive call. Active and inactive are the calls of the source. The call rests on the fitted dose curve; in most records, active means well fitted curve in the direction sought with a large enough effect in the repeat runs; inconclusive means weak or mixed curves; inactive means no such curve, though single readings can be large; an effect the other way counts as inactive or inconclusive.

How the values were obtained:
[1] = target: Cytochrome P450 2D6 (Homo sapiens) (UniProt P10635); assay: Cytochrome P450 Family 2 Subfamily D Member 6 (CYP2D6) small molecule antagonists: luciferase reporter qHTS assay (AID 1671196); further: nearly all actives have a fitted effect of over 50% in size; further: potency means the concentration at half of the fitted maximal effect
Cytochrome P450 2D6 (Homo sapiens), sequence (P10635 whole entry, looked up): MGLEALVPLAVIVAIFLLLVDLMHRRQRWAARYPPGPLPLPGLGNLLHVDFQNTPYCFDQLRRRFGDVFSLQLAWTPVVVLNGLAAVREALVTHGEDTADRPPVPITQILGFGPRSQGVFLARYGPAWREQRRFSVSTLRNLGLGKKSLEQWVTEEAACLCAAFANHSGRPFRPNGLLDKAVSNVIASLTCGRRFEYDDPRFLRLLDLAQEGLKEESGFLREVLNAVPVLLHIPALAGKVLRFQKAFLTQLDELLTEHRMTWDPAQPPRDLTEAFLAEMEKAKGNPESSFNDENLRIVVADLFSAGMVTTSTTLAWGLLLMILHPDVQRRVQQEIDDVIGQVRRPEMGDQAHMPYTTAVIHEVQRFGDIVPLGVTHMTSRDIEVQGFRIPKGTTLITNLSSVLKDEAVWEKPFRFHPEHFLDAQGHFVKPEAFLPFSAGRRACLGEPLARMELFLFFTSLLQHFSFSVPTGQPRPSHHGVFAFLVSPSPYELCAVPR
How it was run: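 Chemicals tested for interference with CYP2D6 activity; proluciferin substrate, NADPH regeneration, 1 h at room temperature, luminescent detection.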

[2] = target: Cytochrome P450 2C19 (Homo sapiens) (UniProt P33261); assay: Cytochrome P450 Family 2 Subfamily C Member 19 (CYP2C19) small molecule antagonists: luciferase reporter qHTS assay (AID 1671197); further: nearly all actives have a fitted effect of over 65% in size; further: potency means the concentration at half of the fitted maximal effect
Cytochrome P450 2C19 (Homo sapiens), sequence (P33261 whole entry, looked up): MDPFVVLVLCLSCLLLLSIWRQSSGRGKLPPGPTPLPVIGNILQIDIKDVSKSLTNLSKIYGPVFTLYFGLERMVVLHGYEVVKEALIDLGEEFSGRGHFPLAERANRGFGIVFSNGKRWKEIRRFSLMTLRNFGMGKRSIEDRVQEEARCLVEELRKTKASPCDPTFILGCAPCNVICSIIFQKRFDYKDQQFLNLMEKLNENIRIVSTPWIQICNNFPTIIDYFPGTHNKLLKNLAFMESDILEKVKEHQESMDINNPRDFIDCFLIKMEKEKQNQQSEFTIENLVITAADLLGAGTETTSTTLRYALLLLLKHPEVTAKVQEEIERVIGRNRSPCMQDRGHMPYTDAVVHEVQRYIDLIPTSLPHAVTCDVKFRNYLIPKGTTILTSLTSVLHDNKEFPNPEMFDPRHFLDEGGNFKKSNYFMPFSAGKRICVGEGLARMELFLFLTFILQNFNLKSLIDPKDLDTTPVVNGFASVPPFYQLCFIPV
How it was run: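 CYP2C19 P450-Glo, 1536-well qHTS. Cpd + enzyme/proluciferin substrate 10 min RT; + NADPH regen, 37C 1 h; stop with luciferin detection reagent, 20 min RT, luminescence (RLU). Pos ctrl ketoconazole.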

[3] = target: Cytochrome P450 2C9 (Homo sapiens) (UniProt P11712); assay: Cytochrome P450 Family 2 Subfamily C Member 9 (CYP2C9) small molecule antagonists: luciferase reporter qHTS assay (AID 1671198); further: nearly all actives have a fitted effect of over 50% in size; further: potency means the concentration at half of the fitted maximal effect
Cytochrome P450 2C9 (Homo sapiens), sequence (P11712 whole entry, looked up): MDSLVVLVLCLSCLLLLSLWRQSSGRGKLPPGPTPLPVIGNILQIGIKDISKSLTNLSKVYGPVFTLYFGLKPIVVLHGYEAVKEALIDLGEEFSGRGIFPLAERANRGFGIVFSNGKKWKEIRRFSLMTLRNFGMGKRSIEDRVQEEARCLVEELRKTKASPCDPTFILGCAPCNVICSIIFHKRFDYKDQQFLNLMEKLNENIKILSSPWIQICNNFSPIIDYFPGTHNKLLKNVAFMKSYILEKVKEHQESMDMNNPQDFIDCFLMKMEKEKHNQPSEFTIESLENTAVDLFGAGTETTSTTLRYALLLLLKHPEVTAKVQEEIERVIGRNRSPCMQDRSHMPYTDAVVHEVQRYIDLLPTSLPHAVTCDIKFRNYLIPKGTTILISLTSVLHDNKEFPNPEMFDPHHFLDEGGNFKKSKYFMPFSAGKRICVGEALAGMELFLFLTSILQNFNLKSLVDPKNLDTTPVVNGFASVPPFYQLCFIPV
How it was run: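 P450-Glo proluciferin substrate with CYP2C9 enzyme; 10 min RT preincubation, then NADPH regeneration 1 h at 37C; luciferin detection reagent 20 min RT, luminescence in relative luminescence units.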

[4] = target: Cytochrome P450 1A2 (Homo sapiens) (UniProt P05177); assay: Cytochrome P450 Family 1 Subfamily A Member 2 (CYP1A2) small molecule antagonists: luciferase reporter qHTS assay (AID 1671199); further: nearly all actives have a fitted effect of over 50% in size; further: potency means the concentration at half of the fitted maximal effect
Cytochrome P450 1A2 (Homo sapiens), sequence (P05177 whole entry, looked up): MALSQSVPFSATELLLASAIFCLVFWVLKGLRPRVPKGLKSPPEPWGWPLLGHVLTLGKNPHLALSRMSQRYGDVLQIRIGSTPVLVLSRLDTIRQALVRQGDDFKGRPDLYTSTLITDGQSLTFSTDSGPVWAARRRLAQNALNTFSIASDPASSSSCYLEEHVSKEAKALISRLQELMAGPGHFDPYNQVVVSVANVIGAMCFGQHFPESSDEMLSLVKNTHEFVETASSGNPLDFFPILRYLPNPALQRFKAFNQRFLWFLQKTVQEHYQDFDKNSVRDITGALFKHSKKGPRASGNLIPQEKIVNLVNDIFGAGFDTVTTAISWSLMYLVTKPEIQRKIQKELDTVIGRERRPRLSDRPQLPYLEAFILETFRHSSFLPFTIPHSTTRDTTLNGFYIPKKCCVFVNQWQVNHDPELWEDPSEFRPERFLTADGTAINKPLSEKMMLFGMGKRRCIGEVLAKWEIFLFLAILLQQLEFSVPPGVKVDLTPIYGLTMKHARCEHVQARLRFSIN
How it was run: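 Read-out is luminescence from luciferin detection reagent (20 min) proportional to CYP1A2 activity; compounds in DMSO preincubated 10 min with enzyme and proluciferin substrate, then NADPH regeneration solution, 1 h, room temperature.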

[5] = target: Voltage-gated inwardly rectifying potassium channel KCNH2 (Homo sapiens) (UniProt Q12809); assay: Human Ether-a-go-go-Related Gene (hERG) channel small molecule antagonists: fluorescence cell-based qHTS assay (AID 1671200);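 further: hERG-expressing U2OS cells given a thallium stimulus after FluxOR II dye loading; series mostly up to about 77 µM; nearly all actives have a fitted effect of over 50% in size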
Voltage-gated inwardly rectifying potassium channel KCNH2 (Homo sapiens), sequence (Q12809 whole entry, looked up): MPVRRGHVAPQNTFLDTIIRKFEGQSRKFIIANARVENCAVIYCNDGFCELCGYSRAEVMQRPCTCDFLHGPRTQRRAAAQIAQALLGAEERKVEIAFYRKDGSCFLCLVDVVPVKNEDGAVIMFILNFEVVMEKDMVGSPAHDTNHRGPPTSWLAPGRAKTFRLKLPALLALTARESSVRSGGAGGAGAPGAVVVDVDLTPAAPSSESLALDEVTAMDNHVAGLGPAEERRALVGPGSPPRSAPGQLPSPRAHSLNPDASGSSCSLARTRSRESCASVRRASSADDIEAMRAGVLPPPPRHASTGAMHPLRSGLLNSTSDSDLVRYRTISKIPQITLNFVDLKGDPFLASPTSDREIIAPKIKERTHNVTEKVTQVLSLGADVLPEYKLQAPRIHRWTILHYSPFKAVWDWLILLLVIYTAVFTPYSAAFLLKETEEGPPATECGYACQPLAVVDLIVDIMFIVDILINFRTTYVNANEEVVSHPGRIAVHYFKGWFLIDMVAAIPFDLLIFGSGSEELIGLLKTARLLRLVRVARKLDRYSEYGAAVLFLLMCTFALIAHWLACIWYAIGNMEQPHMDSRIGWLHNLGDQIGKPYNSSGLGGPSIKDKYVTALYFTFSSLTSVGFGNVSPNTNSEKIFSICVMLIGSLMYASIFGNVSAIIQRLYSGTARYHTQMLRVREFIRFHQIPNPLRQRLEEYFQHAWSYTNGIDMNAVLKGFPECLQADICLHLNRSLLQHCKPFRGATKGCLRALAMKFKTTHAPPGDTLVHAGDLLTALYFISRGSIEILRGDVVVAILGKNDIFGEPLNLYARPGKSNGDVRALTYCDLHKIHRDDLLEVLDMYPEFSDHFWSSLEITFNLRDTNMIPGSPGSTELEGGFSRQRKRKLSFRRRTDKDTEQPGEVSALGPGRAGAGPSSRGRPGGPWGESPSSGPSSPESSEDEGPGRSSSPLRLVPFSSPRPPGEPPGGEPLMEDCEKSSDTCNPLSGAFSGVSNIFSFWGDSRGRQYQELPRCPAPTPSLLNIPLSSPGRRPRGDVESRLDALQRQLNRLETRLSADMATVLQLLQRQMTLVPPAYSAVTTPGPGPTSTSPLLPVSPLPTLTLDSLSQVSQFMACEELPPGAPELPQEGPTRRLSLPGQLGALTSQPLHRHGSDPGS
How it was run: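 Thallium served as the potassium surrogate; its influx into dye-loaded U2OS cells carrying the channel was measured by fluorescence over 2 min.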

[6] = target: Cytochrome P450 3A4 (Homo sapiens) (UniProt P08684); assay: Cytochrome P450 Family 3 Subfamily A Member 4 (CYP3A4) small molecule antagonists: luciferase reporter qHTS assay (AID 1671201)
Cytochrome P450 3A4 (Homo sapiens), sequence (P08684 whole entry, looked up): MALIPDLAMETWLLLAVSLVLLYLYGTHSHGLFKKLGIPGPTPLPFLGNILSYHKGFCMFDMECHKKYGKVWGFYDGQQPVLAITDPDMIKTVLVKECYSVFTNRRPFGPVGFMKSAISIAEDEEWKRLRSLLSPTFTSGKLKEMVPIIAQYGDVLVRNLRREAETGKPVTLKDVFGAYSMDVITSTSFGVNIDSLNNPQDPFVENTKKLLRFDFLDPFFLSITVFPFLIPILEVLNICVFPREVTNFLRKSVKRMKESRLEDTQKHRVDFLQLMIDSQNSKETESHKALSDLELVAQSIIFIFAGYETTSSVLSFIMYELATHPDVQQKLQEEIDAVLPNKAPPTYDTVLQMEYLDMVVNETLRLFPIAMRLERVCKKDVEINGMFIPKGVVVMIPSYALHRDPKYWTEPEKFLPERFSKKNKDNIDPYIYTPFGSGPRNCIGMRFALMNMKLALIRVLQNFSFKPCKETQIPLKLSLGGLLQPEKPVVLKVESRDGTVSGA
How it was run: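 Relative luminescence units after 20 min with luciferin detection reagent served as read-out. Beforehand, CYP3A4 turned over a proluciferin substrate for 1 h at room temperature with NADPH regeneration, following 10 min compound preincubation.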

Compound | Potency [1] | Potency [2] | Potency [3] | Potency [4] | Potency [5] | Potency [6]
CNS(=O)(=O)CCc1ccc2[nH]cc(C3CCN(C)CC3)c2c1 | 34.7 µM (active) | inactive | inactive | inactive | inactive | inactive
COc1ccc2c(c1)C(=O)N(CCc1ccc(S(=O)(=O)NC(=O)NC3CCCCC3)cc1)C(=O)C2(C)C | inactive | inactive | 13.8 µM (active) | inactive | inactive | 
CC(C)C(=O)OCc1cccc(OC(=O)[C@@H]2N3C(=O)[C@@H](NC(=O)Cc4ccccc4)[C@H]3SC2(C)C)c1 | inactive | inactive | 12.3 µM (active) | inactive |  | 
CCOc1cc([N+](=O)[O-])c(OCC)cc1N1CCOCC1 | inactive | inactive | 7.96 µM (active) | 1.78 µM (active) | inactive | inactive
CC(C)NCC(O)COc1ccc(COCCOC(C)C)cc1 (stereo not drawn) | inactive | inactive | inactive | inactive | inactive | 
CC(=O)CCCCn1c(=O)c2c(ncn2C)n(C)c1=O | inactive | inactive | inactive | inactive | inactive | inactive
COc1ccc2nc(SCc3ncc(C)c(OC)c3C)[nH]c2c1 | 27.5 µM (active) | 2.19 µM (active) | 13.8 µM (active) | 15.5 µM (active) | inactive | 
COc1ccc(Br)c(C)c1 | inactive | 36 µM (active) | inactive | 32 µM (active) | inactive | inactive
CN=C(NC#N)Nc1ccc(C2=NNC(=O)CC2C)cc1 (stereo not drawn) | inactive | inactive | inactive | inactive | inactive | inactive
CC(C)CCCCOC(=O)c1ccccc1C(=O)OCCCCC(C)C | inactive | 31.8 µM (active) | 17.9 µM (active) | 17.9 µM (active) | inactive | 
CC(C)CCCC(C)(C)O | inactive | inactive | inactive | inactive | inactive | inactive
CC(=C(CCOC(=O)C(C)C)SSC(CCOC(=O)C(C)C)=C(C)N(C=O)Cc1cnc(C)nc1N)N(C=O)Cc1cnc(C)nc1N | inactive | inactive | inactive | inactive | inactive | 
C=COCCOCCOCCOC=C | inactive | 79.6 µM (active) | inactive | 35.6 µM (active) | inactive | inactive
OCCCCC(O)CO (stereo not drawn) | inactive | inactive | 67.2 µM (active) | inactive | inactive | inactive
CCCCCCOc1ccccc1C(N)=O | inactive | 17.4 µM (active) | 8.71 µM (active) | 13.8 µM (active) | inactive | inactive
